This is a sample that favours compounds with a hit; in the whole collection about 2.9% have one here.
MEKK2wt PB1 HTS – modulators of MEK5 binding to wildtype MEKK2, primary screen, biochemical, multiplex bead flow cytometry, Alexa488-MEK5; Mitogen-activated protein kinase kinase kinase 2 (Homo sapiens), Q9Y2U5; 290,000 tested, 1.1% active; binding response (% of control), % at 10 µM; Alexa488-MEK5 binding to MEKK2 WT; actives lie on both sides; in the data active = binding response below about 67% or above about 130%
MEKK3 PB1 HTS – modulators of MEKK3-MEK5 PB1 binding, primary screen, biochemical, wildtype MEKK3, multiplex bead flow cytometry, Alexa488-MEK5. 290,000 tested, 1.4% active. binding response (% of control), % at 10 µM. bead-based flow cytometry, Alexa488-MEK5 binding to MEKK3; actives lie on both sides; 0 = blocked by unlabeled MEK5, 100 = vehicle;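 active = binding response more than 3 SD above or below the average of its plate-row segment, actives on both sides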;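 note: Alexa488 bead fluorescence after subtracting the streptavidin-only scavenger bead signal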
MEKK2 mut-MEK5 – MEK5 binding signal on mutant MEKK2 PB1, primary screen, biochemical, multiplex bead flow cytometry, Alexa488-MEK5. Alexa488-MEK5 binding to MEKK2 mutant. percent response, % at 10 µM. 290,000 tested, 0.35% active; in the data active = percent response above about 24%, passing the limit was not always enough
GRK2 inh – compounds blocking aptamer binding on GRK2 – biochemical, human GRK2, bead flow cytometry, HTS, primary screen; 330,000 tested, 0.59% active; AID 488847, 2010; inhibition of aptamer binding, % at 10 µM; FAM-aptamer displacement from GRK2;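 active = inhibition of aptamer binding above 40%, roughly 3 SD of noise, on plates passing a quality check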;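 note: median bead fluorescence of bound FAM aptamer so fluorescent compounds give negative values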
Beta2AR agonist – beta2AR agonists driving receptor internalization, primary screen, cell-based, FAP fluorogen, flow cytometry; Am2.2-beta2AR cells; AID 504454, 2011; response, % (no concentration beside the values); 340,000 tested, 0.43% active;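 active = response above a set limit, near 3 SD of response in nonfluorescent compounds, cut at about 42% in these data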
Target sequence (P07550 whole entry, looked up): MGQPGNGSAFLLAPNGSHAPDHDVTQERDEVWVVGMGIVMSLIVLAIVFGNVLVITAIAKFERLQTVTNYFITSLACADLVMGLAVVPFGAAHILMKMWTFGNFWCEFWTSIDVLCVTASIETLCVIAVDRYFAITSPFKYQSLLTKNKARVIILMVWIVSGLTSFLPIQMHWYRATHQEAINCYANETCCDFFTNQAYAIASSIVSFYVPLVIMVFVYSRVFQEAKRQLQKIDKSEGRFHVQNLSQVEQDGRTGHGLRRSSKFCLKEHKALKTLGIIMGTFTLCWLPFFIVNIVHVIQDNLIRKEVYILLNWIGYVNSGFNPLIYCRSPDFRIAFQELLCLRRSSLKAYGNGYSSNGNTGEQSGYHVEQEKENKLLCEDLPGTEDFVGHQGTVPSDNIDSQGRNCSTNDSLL
MEKK2wt confirm – modulators of MEK5 binding to wildtype MEKK2, confirmation, biochemical, single concentration, multiplex bead flow cytometry | Alexa488-MEK5 binding to MEKK2 WT; actives lie on both sides | shares compounds with MEKK3 PB1 HTS | 5,900 tested, 2.4% active | binding response (% of control), % at 10 µM; in the data active = binding response below about 16% or above about 210%; inactive = in between
MEKK2mut confirm – mutant MEKK2 PB1-MEK5 binding signal retest – biochemical, single concentration, multiplex bead flow cytometry, confirmation. shares compounds with MEKK3 PB1 HTS. Alexa488-MEK5 binding to MEKK2 mutant. percent response, % at 10 µM. 5,900 tested, 2% active; in the data active = percent response mostly above about 71%, no sharp cut-off; inactive = mostly below about 38%;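 note: higher means compound restores mutant binding toward wildtype level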
MEKK3 confirm – MEKK3 wild-type PB1 binding to MEK5, inhibitors, confirmation, biochemical, bead multiplex flow cytometry, single concentration, wildtype; shares compounds with MEKK3 PB1 HTS; Alexa488-MEK5 binding to MEKK3; hits give low values; binding response (% of control), % at 10 µM; 5,900 tested, 1.8% active; AID 1894, 2009;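 active = binding response below 72% of control, or above a set upper limit, though filed actives all read lower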;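 note: lower values mean stronger disruption of MEK5 binding to MEKK3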
Of the large screens only hits and unclear results are named; the others gave an inactive call (follow-up assays come after a bar, where shown); [ ] = remark or other dose.

CC[n+]1c(/C=C(\C)OC)sc2ccccc21	none (no result: GRK2 inh)
CNC[C@H]1Oc2ccc(NC(=O)Nc3ccccc3)cc2CC(=O)N([C@H](C)CO)C[C@H]1C	none (no result: MEKK2wt PB1 HTS, MEKK3 PB1 HTS, MEKK2 mut-MEK5)
N#C/C(=C\c1ccc(N2CCOCC2)c([N+](=O)[O-])c1)c1nc2ccccc2[nH]1	none
CCN(CC(=O)NCc1ccc(F)cc1)C(=O)C1CCN(S(=O)(=O)c2ccc(C(C)C)cc2)CC1	none (no result: MEKK2wt PB1 HTS, MEKK3 PB1 HTS, MEKK2 mut-MEK5, GRK2 inh)
CCN(CC)CCCNC(=O)c1cc2c(-c3ccc(Cl)cc3)nn(C)c2s1	MEKK2wt PB1 HTS 218.0, MEKK3 PB1 HTS 122.0, MEKK2 mut-MEK5 29.0 | MEKK2wt confirm inactive | MEKK2mut confirm inactive | MEKK3 confirm inactive
Cc1cc(Sc2nc(N(C)C)nc(N(C)C)n2)nc(Cl)n1	MEKK3 PB1 HTS 137 | MEKK2wt confirm inactive | MEKK2mut confirm inactive | MEKK3 confirm inactive
CC(C)C(=O)Nc1ccc(N2CCCC2)c(Cl)c1	MEKK3 PB1 HTS 151.0 | MEKK2wt confirm inactive | MEKK2mut confirm inactive | MEKK3 confirm inactive
COc1cc(C(=O)OC(C)c2ccc(F)cc2)ccc1OCC(=O)N1CCOCC1 (configuration not stated)	none (no result: MEKK2wt PB1 HTS, MEKK3 PB1 HTS, MEKK2 mut-MEK5)
O=C(c1ccco1)N(CCCN1CCOCC1)c1nc(-c2ccc(F)cc2)cs1	none
Cc1cc(C(=O)Nc2ccc3c(c2)OCO3)no1	none
CCOC(=O)c1sc2cc([N+](=O)[O-])cc(SCC(C)C)c2c1N	MEKK2wt PB1 HTS 16, MEKK2 mut-MEK5 28 | MEKK2wt confirm inactive | MEKK2mut confirm inactive | MEKK3 confirm inactive
COC(=O)N/N=C/c1cc(Cl)c(OCc2ccc(F)cc2)c(OC)c1	MEKK3 PB1 HTS 128 | MEKK2wt confirm inactive | MEKK2mut confirm inactive | MEKK3 confirm inactive
CC1CCN(C(=O)COC(=O)CCc2c[nH]c3ccccc23)CC1	MEKK3 PB1 HTS 50.0[inhibitor] | MEKK2wt confirm inactive | MEKK2mut confirm inactive | MEKK3 confirm inactive
COc1cccc(NC(=O)N2CCCC2C(=O)NCc2ccccc2)c1 (configuration not stated)	MEKK2wt PB1 HTS 55[inhibitor], MEKK3 PB1 HTS 63[inhibitor] | MEKK2wt confirm inactive | MEKK2mut confirm inactive | MEKK3 confirm inactive
O=C(c1ccccc1)c1nnc(-c2ccccc2F)o1	MEKK2wt PB1 HTS -1.0[inhibitor], MEKK3 PB1 HTS 0.0[inhibitor] | MEKK2wt confirm inactive | MEKK2mut confirm inactive | MEKK3 confirm inactive
O=c1cc(-c2cccs2)oc2ccc(Cl)cc12	none
O=C(O)c1ccccc1C(=O)Nc1c(-c2ccccc2)nc2ccccn12	none
Cc1ccc(CN2CC(C(=O)N3CCN(c4ccccc4Cl)CC3)CC2=O)cc1 (configuration not stated)	none (no result: MEKK2wt PB1 HTS, MEKK3 PB1 HTS, MEKK2 mut-MEK5)
CCN(CC)CCNC(=O)CCc1c(C)nc2c(c(C)nn2-c2ccc(C)c(C)c2)c1C	none
CCOC(=O)c1c(-c2ccc(-c3ccccc3)cc2)csc1NC(=O)CNCCN(C)C	MEKK2wt PB1 HTS 286.0, MEKK2 mut-MEK5 69.0 | MEKK2wt confirm 238.0 | MEKK2mut confirm 141.0 | MEKK3 confirm inactive
Cc1nnc(SCC(=O)NNC(=O)c2ccc(Br)cc2)n1C	MEKK2wt PB1 HTS 717.0, MEKK2 mut-MEK5 557.0 | MEKK2wt confirm inactive | MEKK2mut confirm inactive | MEKK3 confirm inactive
Cc1cc(NS(C)(=O)=O)c(=O)n(Cc2cccc(F)c2)c1	MEKK2wt PB1 HTS 20.0[inhibitor] (no result: GRK2 inh) | MEKK2wt confirm inactive | MEKK2mut confirm inactive | MEKK3 confirm inactive
O=C(Nc1ccc(C2=NCCN2)cc1)c1ccc(Cl)c(C(=O)Nc2ccc(C3=NCCN3)cc2)c1	MEKK2wt PB1 HTS 144.0, MEKK3 PB1 HTS 66.0[inhibitor] (no result: Beta2AR agonist) | MEKK2wt confirm inactive | MEKK2mut confirm inactive | MEKK3 confirm inactive
N/C(=N\N=C/c1ccc(F)cc1)N/N=C\c1ccc(F)cc1	MEKK2wt PB1 HTS 159, MEKK2 mut-MEK5 31 | MEKK2wt confirm inactive | MEKK2mut confirm inactive | MEKK3 confirm inactive
Cc1ccccc1NC(NC(=O)c1cccnc1)C(Cl)(Cl)Cl (configuration not stated)	MEKK3 PB1 HTS 132.0 | MEKK2wt confirm inactive | MEKK2mut confirm inactive | MEKK3 confirm inactive
CCn1c(SCC(=O)NNC(=O)c2ccccc2)nnc1-c1ccco1	MEKK3 PB1 HTS 73.0[inhibitor] | MEKK2wt confirm inactive | MEKK2mut confirm inactive | MEKK3 confirm inactive
CCN1CCN(c2cc(C)c3cc(NC(=O)c4cc(OC)cc(OC)c4)ccc3n2)CC1	MEKK2wt PB1 HTS 139 | MEKK2wt confirm inactive | MEKK2mut confirm inactive | MEKK3 confirm inactive
O=C(c1cccc(F)c1)N1CCc2ccccc21	none
CCc1nc(SCC(=O)Nc2sc(C)c(C)c2C(=O)OC)c2ccccc2n1	none (no result: GRK2 inh, Beta2AR agonist)
COc1ccc(N=Cc2ccccc2O)cc1	none (no result: MEKK2wt PB1 HTS, MEKK3 PB1 HTS, MEKK2 mut-MEK5, GRK2 inh)
COc1cc(OC)c2c(-c3ccccc3)cc(=O)oc2c1C(CCN1CCCCC1)c1ccc2c(c1)OCO2 (configuration not stated)	MEKK2wt PB1 HTS 177.0, MEKK2 mut-MEK5 28.0 (no result: GRK2 inh) | MEKK2wt confirm inactive | MEKK2mut confirm inactive | MEKK3 confirm inactive
Cc1cccc(-c2nc(NCCCN(C)C)c3ccccc3n2)c1	MEKK2wt PB1 HTS 135.0 | MEKK2wt confirm inactive | MEKK2mut confirm inactive | MEKK3 confirm inactive
O=C(CNc1ccccc1)N/N=C/c1ccc2c(c1)OCO2	MEKK3 PB1 HTS 135 | MEKK2wt confirm inactive | MEKK2mut confirm inactive | MEKK3 confirm inactive
Cc1ccc2[nH]c3c(=O)n(N)c(C)nc3c2c1	none
CCOC(=O)C1=C(C)N=c2s/c(=C/c3ccc(OCC(=O)O)c(OC)c3)c(=O)n2C1c1ccc(Cl)cc1 (configuration not stated)	none (no result: MEKK2wt PB1 HTS, MEKK3 PB1 HTS, MEKK2 mut-MEK5)
